Results filed as inconclusive are left out. A structure can be active in one record and inactive in another. The source made the active and inactive calls. The calls were made as follows, unless noted: active = hit-call score of the fitted dose curve at least 0.9, where 1 is the maximum; inactive = score below 0.9.
Key:
[1] = CCTE_Shafer_MEA_acute_burst_percentage_mean: CCTE's Neural Acute Assay for Percentage of Spikes in a Burst, Shafer Lab (AID 2284017);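 as to AC50: curve fitted for loss of signal so potency reflects decreased burst percentage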
Outline: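 Primary rat cortical neurons on 48-well MEA plates, treated on DIV 13 or 15 at 0.03-40 uM. Spikes detected at 8x rms noise at 37C; percent change from 40-min baseline to 40-min post-dose recording, fitted versus DMSO.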

[2] = CCTE_Shafer_MEA_acute_burst_percentage_std: CCTE's Neural Acute Assay for Standard Deviation of Burst Percentage, Shafer Lab (AID 2284018);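 also: fitted in the negative direction so actives lower burst percentage SD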
Outline: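 Value is percent change from baseline in the across-electrode SD of spikes-in-bursts percentage, wells with >/= 10 active electrodes. Acute 40-min exposure to 0.03-40 uM on DIV 13 or 15 rat cortical cultures, recorded at 37 C after 40-min baseline.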

[3] = CCTE_Shafer_MEA_acute_per_network_burst_spike_number_mean: CCTE's Neural Acute Assay for Average Number of Spikes in a Network Burst, Shafer Lab (AID 2284019);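 as to AC50: curve fitted for loss of signal so actives reduce spikes per network burst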
Outline: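 Percent change from baseline in mean spikes per network burst, spikes detected at 8x rms noise. Each compound at 0.03-40 uM in at least three wells of rat cortical cultures, recorded 40 min before and 40 min during exposure.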

[4] = CCTE_Shafer_MEA_acute_per_network_burst_spike_number_std: CCTE's Neural Acute Assay for Standard Deviation of Number of Spikes in a Network Burst, Shafer Lab (AID 2284020);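 also: fitted for decrease in spike-number SD versus DMSO so actives lower it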
Outline: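 Endpoint: percent change from 40 min baseline in standard deviation of spikes per network burst, after 40 min compound exposure (0.03-40 uM, 37 C). Cortical rat neurons on MEA at DIV 13 or 15; spikes detected at 8x rms noise, 300-5000 Hz band-pass.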

[5] = CCTE_Shafer_MEA_acute_per_network_burst_electrodes_number_mean: CCTE's Neural Acute Assay for Mean Number of Electrodes in a Network Burst, Shafer Lab (AID 2284021);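 also: curves fitted for decreases only so hits reduce electrodes per burst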
Outline: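 Readout: % change in mean electrodes active per network burst, post- vs pre-treatment, each well. Spikes detected at 8x rms noise after 300-5000 Hz band-pass; rat cortical cultures, DIV 13/15, compounds 0.03-40 uM, DMSO baseline.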

[6] = CCTE_Shafer_MEA_acute_network_burst_percentage: CCTE's Neural Acute Assay for Percentage of Network Bursts, Shafer Lab (AID 2284022);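 also: curves fitted for loss so actives lower network burst percentage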
Outline: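 Rat cortical cultures, DIV 13/15; 20 min equilibration, 40 min baseline, compound 0.03-40 uM, 40 min recording, 37 C. Spikes: 300-5000 Hz band-pass, threshold 8x rms noise. Readout: % change in network-burst spike fraction; loss direction vs DMSO.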

[7] = CCTE_Shafer_MEA_acute_cross_correlation_area: CCTE's Neural Acute Assay for Area of Cross Correlation, Shafer Lab (AID 2284024);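 also: area under pooled inter-electrode spike cross-correlation near zero lag as percent change from own baseline; curves fitted for loss of cross-correlation area so actives lower synchrony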
Outline: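 Rat cortical cultures, DIV 13/15, MEA; spikes detected at 8x rms noise (300-5000 Hz band-pass). Compound 0.03-40 uM, ≥3 wells each. Readout: % change in pooled inter-electrode cross-correlation area vs own baseline; DMSO negative control.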

[8] = CCTE_Shafer_MEA_acute_cross_correlation_HWHM: CCTE's Neural Acute Assay for Cross Correlation at Half Width at Half Maximum, Shafer Lab (AID 2284026);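 also: percent change per well from pre-dose baseline in spike cross-correlogram half width; hits are a decrease in cross-correlogram half width relative to DMSO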
Outline: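 Read-out: half width at half maximum of action-potential cross-correlogram, percent change versus pre-treatment baseline, fitted in loss direction against DMSO. Rat cortical cultures, DIV 13 or 15, dosed 0.03-40 uM, 40-min recordings at 37 C.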

[9] = CCTE_Shafer_MEA_acute_synchrony_index: CCTE's Neural Acute Assay for Synchrony, Shafer Lab (AID 2284027);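 also: network synchrony index of spontaneous spiking in primary rat cortical neurons on MEAs; fitted for loss of signal so actives lower synchrony relative to DMSO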
Outline: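 Acute exposure of rat primary cortical neurons (DIV 13 or 15) at 0.03-40 uM. Synchrony index, 40 min before vs after, as % change relative to DMSO control.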

[10] = CCTE_Deisenroth_AIME_384WELL_CTox_Active: Cytotoxicity Assessment (CTOX) in CCTE's 384-well Estrogen Receptor Transactivation Assay with AIME metabolic competence (metabolism positive), Deisenroth Lab (AID 2284037; active = hit-call score of the fitted dose curve at least 0.9, where 1 is the maximum;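 also: chemicals first conditioned 2 h by alginate-bound induced rat liver S9 before cells; activity means signal loss indicating cell death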)
Outline: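 Cytotoxicity in VM7Luc4E2 breast cells, 24 hour, measured as protease-substrate fluorescence loss, after 2-hour metabolic conditioning with induced rat hepatic S9 in alginate microspheres. Concentrations 0.002 - 200 uM, 10 points, bidirectional fitting.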

[11] = biological target: Estrogen receptor (Homo sapiens) (UniProt P03372); assay: CCTE_Deisenroth_AIME_384WELL_LUC_Shift: CCTE's 384-well Estrogen Receptor Transactivation Assay with AIME metabolic competence data shift (ERTA luciferase; difference in metabolism positive and negative), Deisenroth Lab (AID 2284041);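 also: shift is response with S9 minus without S9 so positive means metabolism raised ER signal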
Outline: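 Test chemicals (0.002–200 uM, 10-point) were pre-incubated 2 h with alginate microspheres containing phenobarbital/beta-naphthoflavone-induced male Sprague Dawley rat liver S9 or water, then medium was transferred to VM7Luc4E2 cells for 24 h luciferase readout; shift = S9-positive minus S9-negative normalized response.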

[12] = CCTE_Shafer_MEA_dev_firing_rate_mean: CCTE's Neural Network Formation Assay for Mean Firing Rate, Shafer Lab (AID 2284031)
Outline: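 Extracellular spike frequency, AUC over DIV 5–12 recordings, in rat cortical neuron MEA cultures dosed from plating; loss direction vs DMSO.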

[13] = CCTE_Shafer_MEA_dev_per_burst_spike_percent: CCTE's Neural Network Formation Assay for Percent of Spikes in a Burst, Shafer Lab (AID 2284032);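 as to AC50: fitted as a decrease in burst spike percentage below DMSO baseline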
Outline: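 Value is trapezoidal AUC over recordings on days 5, 7, 9 and 12 of the well-mean fraction of spikes falling in single-electrode bursts; rat cortical cultures exposed continuously from plating, treatment renewed DIV 5 and 9, fitted downward against DMSO.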

[14] = CCTE_Shafer_MEA_dev_active_electrodes_number: CCTE's Neural Network Formation Assay for Number of Active Electrodes, Shafer Lab (AID 2284040; active = hit-call score of the fitted dose curve at least 0.9, where 1 is the maximum;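 as to AC50: potency for loss of active electrodes versus DMSO so lower counts are hits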)
Outline: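 Developing rat cortical networks on MEAs, exposed DIV 0–12. Value is the AUC of active-electrode counts (≥5 spikes/min) from days 5, 7, 9, 12, relative to DMSO.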

[15] = biological target: Estrogen receptor (Homo sapiens) (UniProt P03372); assay: CCTE_Deisenroth_AIME_384WELL_LUC_Inactive: CCTE's 384-well Estrogen Receptor Transactivation Assay without AIME metabolic competence (ERTA luciferase; metabolism negative), Deisenroth Lab (AID 2284038; active = hit-call score of the fitted dose curve at least 0.9, where 1 is the maximum;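 also: VM7Luc4E2 breast cells given medium preincubated 2 h with S9-free microspheres; hits raise estrogen receptor luciferase signal so potencies reflect agonists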)
Outline: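 Metabolism-negative mode: AIME lids stamped in alginate-water, no hepatic S9. 2 h chemical incubation → medium onto VM7Luc4E2 ERTA, 24 h. Readout luciferase luminescence; gain-of-signal fit vs 17beta-estradiol. Conc. 0.002 - 200 uM.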

[16] = CCTE_Deisenroth_AIME_384WELL_CTox_Inactive: Cytotoxicity Assessment (CTOX) in CCTE's 384-well Estrogen Receptor Transactivation Assay without AIME metabolic competence (metabolism negative), Deisenroth Lab (AID 2284039; active = hit-call score of the fitted dose curve at least 0.9, where 1 is the maximum;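 also: cell viability via live-cell protease substrate cleaved to fluorescent probe; cells exposed 24 h to medium preincubated 2 h with alginate-water beads without S9; loss of fluorescence signal means loss of viability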)
Outline: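 VM7Luc4E2 cells, metabolism-negative arm: test chemicals (0.002–200 uM, 10 points) pre-incubated 2 h with alginate-water microspheres, then medium transferred to cells for 24 h. Viability read as protease-substrate cleavage to fluorescent probe; loss-of-signal, bidirectional fitting.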

Measured: AC50

Chain of Estrogen receptor (Homo sapiens) (P03372 whole entry, looked up): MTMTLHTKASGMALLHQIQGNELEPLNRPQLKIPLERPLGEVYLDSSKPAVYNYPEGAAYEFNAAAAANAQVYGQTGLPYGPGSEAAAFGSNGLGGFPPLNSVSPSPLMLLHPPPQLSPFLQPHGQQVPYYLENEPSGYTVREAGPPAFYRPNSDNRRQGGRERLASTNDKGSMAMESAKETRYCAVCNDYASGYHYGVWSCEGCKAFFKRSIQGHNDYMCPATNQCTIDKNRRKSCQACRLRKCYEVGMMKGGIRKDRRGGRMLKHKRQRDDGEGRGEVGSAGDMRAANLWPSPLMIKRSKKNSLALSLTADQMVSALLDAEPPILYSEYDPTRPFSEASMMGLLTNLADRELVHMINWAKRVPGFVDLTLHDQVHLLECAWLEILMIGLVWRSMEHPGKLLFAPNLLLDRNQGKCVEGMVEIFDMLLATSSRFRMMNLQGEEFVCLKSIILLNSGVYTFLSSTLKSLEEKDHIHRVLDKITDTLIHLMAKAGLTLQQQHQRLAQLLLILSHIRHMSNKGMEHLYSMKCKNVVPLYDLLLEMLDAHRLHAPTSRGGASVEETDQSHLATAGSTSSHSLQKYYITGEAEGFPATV

N#CSCSc1nc2ccccc2s1
inactive: [7] | [10] | [11]
active: [1] 25.5 µM | [2] 32.7 µM | [3] 11.6 µM | [4] 20 µM | [5] 27.2 µM | [6] 37.2 µM | [8] 23.9 µM | [9] 28.6 µM

COCCO
inactive: [12] | [13] | [14]

S=C(S)NCCNC(=S)S.[Mn+2].[S-]C([S-])=NCCN=C([S-])[S-].[Zn+2]
inactive: [12] | [14]
active: [13] 7.52 µM | [14] 7.52 µM

COC(=O)c1ccccc1C(=O)O
inactive: [1] | [2] | [3] | [4] | [5] | [6] | [7] | [8] | [9]

CC(C)(C)[C@@H](O)[C@@H](Cc1ccc(Cl)cc1)n1cncn1
inactive: [1] | [2] | [3] | [4] | [5] | [6] | [7] | [8] | [9]

CCCCC(CC)CN1C(=O)C2C3C=CC(C3)C2C1=O (stereo not drawn)
inactive: [5] | [6] | [7] | [8] | [12] | [13]
active: [1] 36 µM | [2] 30.3 µM | [3] 4.1 µM | [4] 29.8 µM | [9] 4.02 µM | [14] 4.74 µM

CCN(CC)C(=O)c1cccc(C)c1
active: [14] 19.5 µM
inactive: [12] | [13] | [15] | [11]

c1ccc2[nH]c(-c3cscn3)nc2c1
active: [15] 2.7 µM | [11] 0.482 µM
inactive: [10] | [16]

OB(O)O
not listed: [10] | [11] | [15] | [16]
inactive: all other assays above

C=CCOC(Cn1ccnc1)c1ccc(Cl)cc1Cl (stereo not drawn)
inactive: [3] | [4] | [5] | [6] | [7]
active: [1] 2.09 µM | [2] 3.32 µM | [8] 5.57 µM | [9] 8.51 µM

From PubChem BioAssay (EPA / NIEHS)
